Measured values taken from PubChem BioAssay AID493056 (National Center for Advancing Translational Sciences (NCATS), 2011).
Among all 360,000 compounds or so, about 2,400 (0.67%) were called active. Only a selection was taken, and actives are over-represented in it overall. Values without a mark were called inactive. Cut-off read from the data, not from the text of the source: active = enhancement above about 30%; inactive = the rest.
Note: 0% is about no effect.

What follows are compounds tested against Thyrotropin-releasing hormone receptor (Homo sapiens) (UniProt P34981) (assay: qHTS for Small Molecule Agonists and Allosteric Enhancers of Human TRH Receptor: Primary Screen for Enhancers). Conditions: TRHR cells, fluo-8 calcium fluorescence, EC20 TRH enhancement; at 2 µM; active compounds read high.
Thyrotropin-releasing hormone receptor (Homo sapiens), sequence (P34981 whole entry, looked up): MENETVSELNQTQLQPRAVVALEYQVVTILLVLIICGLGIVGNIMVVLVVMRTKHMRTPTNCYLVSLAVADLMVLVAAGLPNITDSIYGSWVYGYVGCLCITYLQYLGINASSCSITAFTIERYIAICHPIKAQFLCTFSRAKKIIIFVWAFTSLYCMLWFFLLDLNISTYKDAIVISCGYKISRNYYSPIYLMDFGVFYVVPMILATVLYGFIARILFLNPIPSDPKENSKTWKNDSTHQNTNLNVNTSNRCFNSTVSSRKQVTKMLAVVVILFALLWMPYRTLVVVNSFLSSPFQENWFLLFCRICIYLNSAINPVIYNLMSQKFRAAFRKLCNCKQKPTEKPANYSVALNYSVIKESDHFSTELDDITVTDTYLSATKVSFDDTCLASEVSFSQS
Summary of the method: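 TRHR-expressing cells loaded with fluo-8 calcium dye were read kinetically (ex 480/em 530) during compound addition, then stimulated with an EC20 of TRH (10 nM final). Enhancement of the Gq-mediated intracellular calcium response was scored.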
For Cc1ccc(C(=O)NC2CCN(C#N)CC2)cc1, the enhancement was -0.515%. With CSCC(=O)N1CCCC(C(=O)c2cc(F)ccc2F)C1 (stereo not drawn) the enhancement was -3.7%. Work on COc1ccc(-c2cc(C(=O)Nc3sc4c(c3C(N)=O)CCCC4)no2)cc1 yielded an enhancement of 10.2%. Cn1cccc1C1(C(F)(F)F)NCCNC1=O (stereo not drawn) was tested, and the enhancement was 50.7% (active). Work on O=C(CSc1nnc(CNC(=O)c2ccccc2)n1-c1ccc(F)cc1)Nc1ccccc1F yielded an enhancement of 1.22%. Cc1csc(CN(C)C(=O)CC2C(=O)NCCN2CC(C)(C)C)n1 (stereo not drawn) was tested, and the enhancement was 44.2% (active). With O=S(=O)(c1cccs1)N1CCN(CCOc2ccccc2)CC1 the enhancement was 5.02%. Compound Cc1ccc(CN(C(=O)COc2ccc(Cl)cc2C)C2CCS(=O)(=O)C2)o1 (stereo not drawn) has an enhancement of 1.47%. In the case of COc1ccc(NC(=O)CSc2nc3ccccc3[nH]2)cc1, the enhancement is reported as 39.7% (active). For CCOC(=O)c1[nH]c(C)c(C(=O)OCC(=O)N2c3ccccc3CC2C)c1C (stereo not drawn), the enhancement was -0.269%. With Cc1ccc(-n2cnc3cc(C(=O)NCCC4=CCCCC4)ccc32)cc1Cl the enhancement was -5.29%. COc1cccc(-n2cc(C(=O)NCc3cccc(Cl)c3)c3ccccc3c2=O)c1 was tested, and the enhancement was -3.45%. For COc1ccc(N=Nc2c(-c3ccc(OC)cc3)[nH]oc2=O)cc1, the enhancement was 5.67%. In the case of Cc1c(/C=N\NC(=O)c2cc3ccccc3o2)c2ccccc2n1C, the enhancement is reported as 44.3% (active). For Cc1ccc(C2CCN(C(=O)c3cnn(-c4ccccc4Cl)c3C3CCN(C(=O)OC(C)(C)C)CC3)C2)cc1 (stereo not drawn), the enhancement was 3.84%. With CCC(=O)Nc1c(C(=O)N2CCN(c3ccc(F)cc3)CC2)oc2ccccc12 the enhancement was -8.72%. For Cc1cc(C)cc(Nc2ncnc3onc(-c4ccc(F)cc4)c23)c1, the enhancement was 5.09%. CCOc1ccc(N/C=C/C(=O)c2cc(OC)c(OC)c(OC)c2)cc1 was tested, and the enhancement was 36% (active). With Cc1nc(N=C(N)N)nc2c(C)cccc12 the enhancement was 10.2%. In the case of CN(C(=O)CSc1nnc(Nc2ccccc2)s1)C1CCS(=O)(=O)C1 (stereo not drawn), the enhancement is reported as 51.4% (active). For Cc1cc(-c2ccccc2)n2nc(-c3ccccc3)cc2n1, the enhancement was 33% (active). Compound CC1=NCCN1S(=O)(=O)c1cccc([N+](=O)[O-])c1 has an enhancement of 18.4%. O=C(NC1(C(F)(F)F)N=C(c2ccccc2)N(C2CCCCC2)C1=O)c1ccccc1F (stereo not drawn) gave an enhancement of -3.75%. With O=C(COc1ccc(S(=O)(=O)N2CCCCC2)cc1)NCc1ccccn1 the enhancement was 36.9% (active). CCOc1ccc(NC(=O)CSc2c3c(nc4ccccc24)CCCC3)cc1 was tested, and the enhancement was -3.93%. CCN1CCN(Cc2c(O)ccc3oc(C)c(C(=O)Nc4ccc(C)cc4C)c23)CC1 showed an enhancement of 4.91%. With Cc1ccc(C)c(NC(=O)CCC(=O)NNC(=O)c2cccs2)c1 the enhancement was 30% (active). CCc1ccc(N2C(=O)CN(S(=O)(=O)CC)CC2(C)C(=O)NC2CCCCC2)cc1 (stereo not drawn) showed an enhancement of -0.256%. N#Cc1nc(Nc2cc(F)cc(Cl)c2)nc(NC2CCCC2)n1 gave an enhancement of -2.09%. O=C(NCCCNCc1ccccc1)c1ccc(/C=N/O)nc1 gave an enhancement of 15.9%. In the case of CC1=C(C)CC(C(=O)NC(C)CCc2ccccc2)C(C(=O)O)C1 (stereo not drawn), the enhancement is reported as 46.8% (active). Compound COc1ccc(-n2cnnc2SCC(=O)Nc2cccc(S(N)(=O)=O)c2)cc1 has an enhancement of 17.5%. With COc1ccccc1N1CCN(C(=O)C2Cc3ccccc3CN2C(=O)c2ccco2)CC1 (stereo not drawn) the enhancement was 6.6%. CCc1ccc(NC(=O)CSc2nc3c([nH]c4ccccc43)c(=O)n2-c2cccc(OC)c2)cc1 showed an enhancement of 2.51%. For CSc1nc(=O)c2c(n1C)NC(=O)CC2c1ccccc1OC(C)C (stereo not drawn), the enhancement was 1.92%. N#Cc1c(N)nc2c3c(sc(=N)c2c1N)NC(=O)CC3c1ccccc1Cl (stereo not drawn) gave an enhancement of 2.83%. In the case of CCOc1ncccc1C(=O)OCC(=O)NC1CC1, the enhancement is reported as 6.62%. For O=C(CNC(=O)c1ccco1)OCC(=O)c1ccccc1, the enhancement was 14.7%. In the case of O=C(COc1ccccc1Cl)N1CCCCCCC1, the enhancement is reported as -0.869%. Cc1ccc(O)c(NC(=O)c2cc(-c3ccc(F)cc3)no2)c1 was tested, and the enhancement was -8.05%. Work on Cc1cc(-c2ccccc2)n2nc(C)c(-c3ccccc3)c2n1 yielded an enhancement of -0.179%. Nn1c(SCC(=O)Nc2nccs2)nnc1-c1ccco1 was tested, and the enhancement was 4.24%. COc1ccc(OC)c(NC(=O)Cn2c(=O)n(Cc3ccccc3)c(=O)c3ccccc32)c1 showed an enhancement of -7.19%. Work on Cc1cccc(Cn2c(CN3CCC(C(=O)NCc4ccccc4Cl)CC3)cc3ccccc32)c1 yielded an enhancement of -3.11%. Work on Cc1nc2cccnc2nc1C yielded an enhancement of 1.62%. Compound Clc1ccc(COn2c(-c3ccc(Cl)cc3Cl)nc3ncccc32)cc1 has an enhancement of -14.4%. In the case of CCOc1ccc(C2C(C(=O)Nc3ccc(Cl)cc3)=C(C)Nc3nc(C(F)(F)F)nn32)cc1 (stereo not drawn), the enhancement is reported as 10.8%. Work on CCn1c(=O)c(=O)n(CC)c2cc(N3CCCCC3)c(NC(=O)c3ccc(Cl)cc3)cc21 yielded an enhancement of 4.4%. COc1cc(C2C3=C(CCCC3=O)OC3=C2C(=O)CCC3)ccc1OCC(=O)Nc1ccccc1 was tested, and the enhancement was 78.2% (active). With CC1(C)Cc2c(C#N)c(SCc3nc4ccccc4[nH]3)nc(N3CCOCC3)c2CO1 the enhancement was 34.4% (active). Compound CC(CCCc1ccccc1)NC(=O)c1nn(-c2ccc(Cl)cc2)nc1CO (stereo not drawn) has an enhancement of -3.71%. For O=C(Nc1ccc(-c2nc3cc(NC(=O)c4ccccc4Cl)ccc3o2)cc1)c1ccccc1Cl, the enhancement was -6.24%. In the case of Cc1ccc(-n2nc(CO)c(C(=O)NCCc3ccccc3)n2)cc1, the enhancement is reported as -1.1%. With Cc1cc(C)cc(NC(=O)CCCc2nc(-c3ccccc3Cl)no2)c1 the enhancement was -21.4%. Work on CC(=O)c1cccc(NC(=O)CSc2nc3c(c(=O)[nH]2)CCC3)c1 yielded an enhancement of -3.58%. CN(C(=O)CSc1nnc(NC(=O)Nc2ccccc2)s1)c1ccccc1 gave an enhancement of -6.25%. COc1ccc2oc(=O)c(-c3cn4c(n3)sc3cc(OC)ccc34)cc2c1 was tested, and the enhancement was 1.26%. O=C(NCCc1ccccc1)C1CC1 gave an enhancement of -3.66%.
